According to PubChem BioAssay (Tox21):
Values joined by “and” are separate entries in the source; they are usually repeats but may differ in a detail not shown here. Equal entries are not always repeated. Records with an inconclusive call do not appear. A call without a number means that no potency is given here. Where a structure was tested more than once in an assay, its records may differ in their call. Active and inactive are the calls of the source. Calls come from the whole dose curve; as a rule, active = well fitted curve in the direction sought with a large enough effect in the repeat runs; inconclusive = weak or mixed curves; inactive = no such curve, though single readings can be large; an effect the other way counts as inactive or inconclusive.

Experiment: A CellTox Green Cytotoxicity Assay to monitor cytotoxicity in HEK293 cells - 8 hour (AID 1224884); note: nearly all actives have a fitted effect of over 35% in size
Conditions: CellTox Green fluorescence; series mostly up to 76.8 µM; cytotoxicity increase: at the top concentration
How it was run: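 Fluorescence from a DNA-binding dye excluded by viable cells was measured repeatedly in the same HEK293 wells (600 cells/well) during continuous compound exposure at 37 C. Each assay gives one read point: 0, 8, 16, 24, 32 or 40 h.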

| Compound | outcome | cytotoxicity increase |
| --- | --- | --- |
| CC(C)(C)c1cc(Cc2cc(C(C)(C)C)c(O)c(C(C)(C)C)c2)cc(C(C)(C)C)c1O | inactive |  |
| COC(=O)c1cccnc1 | inactive |  |
| CCCCCCC=O | inactive |  |
| CCCCC(C=O)CC (stereo unspecified) | inactive |  |
| CC(O)CC(C)(C)O (stereo unspecified) | inactive |  |
| O=c1[nH]cnc2[nH]ncc12 | inactive |  |
| CCCCCCCCCCCCCCCC(=O)OC(C)C | inactive |  |
| CC(=O)OC1CC(C)OC(C)O1 (stereo unspecified) | inactive |  |
| CC1(C)NC(=O)NC1=O | inactive |  |
| Clc1ccccn1 | inactive |  |
| CC(=O)OCCOC(C)=O | inactive |  |
| CCc1ccccc1CC | inactive |  |
| CC(C)OC(=O)COc1ccc(Cl)cc1Cl | inactive |  |
| COc1ccc(N)c(C)c1 | inactive |  |
| c1ccc2c(c1)Cc1ccccc1-2 | inactive |  |
| CC(C)(Oc1ccc(CCNC(=O)c2ccc(Cl)cc2)cc1)C(=O)O | inactive |  |
| O=C1C(c2[nH]c3ccccc3c2O)=Nc2ccccc21 | inactive |  |
| O=C(OCC1CCC2OC2C1)C1CCC2OC2C1 (stereo unspecified) | inactive |  |
| CCCCCCCCCCCCCCCCO | inactive |  |

| Compound | outcome | cytotoxicity increase |
| --- | --- | --- |
| O=C(O)Cn1c(=O)n(Cc2ccc(Br)cc2F)c(=O)c2ccc(Cl)cc21 | inactive |  |
| CCCCCCCC=O | inactive |  |
| C[C@]12CCC(=O)C=C1CC[C@@H]1[C@@H]2[C@@H](O)C[C@@]2(C)[C@H]1CC[C@]2(O)C(=O)CO | inactive |  |
| CCOCCOCCOCCO |  | 2.54% (inactive) |
| C[Si]1(C)O[Si](C)(C)O[Si](C)(C)O[Si](C)(C)O1 | inactive |  |
| N[C@H](Cc1c[nH]c2ccccc12)C(=O)O | inactive |  |
| O=C(O)c1ccc(S(=O)(=O)N(Cl)Cl)cc1 | inactive |  |
| CC(=O)OCc1ccccc1 | inactive |  |
| COc1ccc(CCC(C)=O)cc1 | inactive |  |
| CC1(C)OC[C@@H]2O[C@@]3(C(=O)O)OC(C)(C)O[C@H]3[C@@H]2O1 | inactive |  |
| CCNC(=S)NCC | inactive |  |
| CN(C)c1ccc(O)c2c1C[C@H]1C[C@H]3[C@H](N(C)C)C(=O)C(C(N)=O)=C(O)[C@@]3(O)C(=O)C1=C2O | inactive |  |
| Cc1ccc(C(C)C)c(O)c1 | inactive |  |
| OCc1cccc(Oc2ccccc2)c1 | inactive |  |
| CCCOC(=O)c1ccccc1 | inactive |  |
| CNC(=S)N(C)C | inactive |  |
| C=CC[N+](C)(C)CC=C | inactive |  |
| NCCN1CCNCC1 | inactive |  |
| CCCCCCCCCCN | inactive |  |

Experiment: qHTS RealTime-Glo MT Cell Viability Assay in HepG2 cells - 16 hour (AID 1224885); note: nearly all actives have a fitted effect of over 50% in size; note: potency is the fitted concentration of half-maximal effect
Conditions: RealTime-Glo luminescence; series mostly up to 76.8 µM; activity change, negative = cytotoxic: at the top concentration
How it was run: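 Compound treatment began 5 h after plating HepG2 cells (600/well) with NanoLuc luciferase and prosubstrate. Plates stayed at 37 C for 40 h; luminescence was captured at six time points, 0 h through 40 h.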

| Compound | Potency |
| --- | --- |
| CC(C)(C)c1cc(Cc2cc(C(C)(C)C)c(O)c(C(C)(C)C)c2)cc(C(C)(C)C)c1O | inactive |
| COC(=O)c1cccnc1 | inactive |
| CCCCCCC=O | inactive |
| CCCCC(C=O)CC (stereo unspecified) | inactive |
| CC(O)CC(C)(C)O (stereo unspecified) | inactive |
| O=c1[nH]cnc2[nH]ncc12 | inactive |
| CCCCCCCCCCCCCCCC(=O)OC(C)C | inactive |
| CC(=O)OC1CC(C)OC(C)O1 (stereo unspecified) | inactive |
| CC1(C)NC(=O)NC1=O | inactive |
| Clc1ccccn1 | inactive |
| CC(=O)OCCOC(C)=O | inactive |
| CCc1ccccc1CC | inactive |
| CC(C)OC(=O)COc1ccc(Cl)cc1Cl | inactive |
| COc1ccc(N)c(C)c1 | inactive |
| c1ccc2c(c1)Cc1ccccc1-2 | inactive |
| CC(C)(Oc1ccc(CCNC(=O)c2ccc(Cl)cc2)cc1)C(=O)O | inactive |
| O=C1C(c2[nH]c3ccccc3c2O)=Nc2ccccc21 | inactive |
| O=C(OCC1CCC2OC2C1)C1CCC2OC2C1 (stereo unspecified) | inactive |
| CCCCCCCCCCCCCCCCO | inactive |

| Compound | Potency |
| --- | --- |
| O=C(O)Cn1c(=O)n(Cc2ccc(Br)cc2F)c(=O)c2ccc(Cl)cc21 | 24.5 µM (active) |
| CCCCCCCC=O | inactive |
| CCOCCOCCOCCO | inactive |
| C[Si]1(C)O[Si](C)(C)O[Si](C)(C)O[Si](C)(C)O1 | inactive |
| N[C@H](Cc1c[nH]c2ccccc12)C(=O)O | inactive |
| O=C(O)c1ccc(S(=O)(=O)N(Cl)Cl)cc1 | inactive |
| CC(=O)OCc1ccccc1 | inactive |
| COc1ccc(CCC(C)=O)cc1 | inactive |
| CC1(C)OC[C@@H]2O[C@@]3(C(=O)O)OC(C)(C)O[C@H]3[C@@H]2O1 | inactive |
| CCNC(=S)NCC | inactive |
| CN(C)c1ccc(O)c2c1C[C@H]1C[C@H]3[C@H](N(C)C)C(=O)C(C(N)=O)=C(O)[C@@]3(O)C(=O)C1=C2O | inactive |
| Cc1ccc(C(C)C)c(O)c1 | inactive |
| OCc1cccc(Oc2ccccc2)c1 | inactive |
| CCCOC(=O)c1ccccc1 | inactive |
| CNC(=S)N(C)C | inactive |
| C=CC[N+](C)(C)CC=C | inactive |
| NCCN1CCNCC1 | inactive |
| CCCCCCCCCCN | inactive |

Experiment: qHTS RealTime-Glo MT Cell Viability Assay in HEK293 cells - 24 hour (AID 1224886); note: nearly all actives have a fitted effect of over 50% in size; note: potency is the fitted concentration of half-maximal effect; for activity change, negative = cytotoxicity: top concentration of the series differs between compounds
Conditions: RealTime-Glo luminescence; series mostly up to 76.8 µM; activity change, negative = cytotoxicity: at the top concentration
How it was run: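 Quantitative high-throughput screen of the Tox21 10K library in HEK293: cells and RealTime-Glo reagents plated together, compound added at 5 h, luminescence monitored through 40 h at 37 C.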

| Compound | Potency | activity change, negative = cytotoxicity |
| --- | --- | --- |
| CC(C)(C)c1cc(Cc2cc(C(C)(C)C)c(O)c(C(C)(C)C)c2)cc(C(C)(C)C)c1O | inactive |  |
| COC(=O)c1cccnc1 | inactive |  |
| CCCCCCC=O |  | 3.88% (inactive) |
| CCCCC(C=O)CC (stereo unspecified) | inactive |  |
| CC(O)CC(C)(C)O (stereo unspecified) |  | 2.29% (inactive) |
| O=c1[nH]cnc2[nH]ncc12 | inactive |  |
| CCCCCCCCCCCCCCCC(=O)OC(C)C | inactive |  |
| CC(=O)OC1CC(C)OC(C)O1 (stereo unspecified) | inactive |  |
| CC1(C)NC(=O)NC1=O | inactive |  |
| Clc1ccccn1 | inactive |  |
| CC(=O)OCCOC(C)=O | inactive |  |
| CCc1ccccc1CC | inactive |  |
| CC(C)OC(=O)COc1ccc(Cl)cc1Cl | inactive |  |
| COc1ccc(N)c(C)c1 | inactive |  |
| c1ccc2c(c1)Cc1ccccc1-2 | inactive |  |
| CC(C)(Oc1ccc(CCNC(=O)c2ccc(Cl)cc2)cc1)C(=O)O | inactive |  |
| O=C1C(c2[nH]c3ccccc3c2O)=Nc2ccccc21 |  | 6.38% (inactive) |
| O=C(OCC1CCC2OC2C1)C1CCC2OC2C1 (stereo unspecified) | inactive |  |

| Compound | Potency | activity change, negative = cytotoxicity |
| --- | --- | --- |
| CCCCCCCCCCCCCCCCO | inactive |  |
| CCCCCCCC=O | inactive |  |
| CCOCCOCCOCCO | inactive |  |
| C[Si]1(C)O[Si](C)(C)O[Si](C)(C)O[Si](C)(C)O1 | inactive |  |
| N[C@H](Cc1c[nH]c2ccccc12)C(=O)O | inactive |  |
| O=C(O)c1ccc(S(=O)(=O)N(Cl)Cl)cc1 | 49.3 µM (active) and inactive |  |
| CC(=O)OCc1ccccc1 | inactive |  |
| COc1ccc(CCC(C)=O)cc1 | inactive |  |
| CC1(C)OC[C@@H]2O[C@@]3(C(=O)O)OC(C)(C)O[C@H]3[C@@H]2O1 | inactive |  |
| CCNC(=S)NCC | inactive |  |
| CN(C)c1ccc(O)c2c1C[C@H]1C[C@H]3[C@H](N(C)C)C(=O)C(C(N)=O)=C(O)[C@@]3(O)C(=O)C1=C2O | inactive |  |
| Cc1ccc(C(C)C)c(O)c1 | inactive |  |
| OCc1cccc(Oc2ccccc2)c1 | inactive |  |
| CCCOC(=O)c1ccccc1 | inactive |  |
| CNC(=S)N(C)C | inactive and 13 µM (active) |  |
| C=CC[N+](C)(C)CC=C | inactive |  |
| NCCN1CCNCC1 | inactive |  |
| CCCCCCCCCCN | inactive |  |
